Results as given in PubChem BioAssay (Tox21).
Records with an inconclusive call do not appear. Where a call stands in place of a potency, no number is given. Active and inactive are the calls of the source. The call rests on the fitted dose curve.

Experiment: p53 small molecule agonists, cell-based qHTS assay with rat liver microsomes (AID 1963578)
How it was run: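 p53RE-bla cells were exposed to compounds together with rat liver microsomes (0.5 mg/mL final) and NADPH (0.5 mg/mL final) for 16 h at 37 C, then read by LiveBLAzer beta-lactamase fluorescence after 2 h at room temperature.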

Row | SMILES | Potency
1 | NC(=O)OCCCc1ccccc1 | inactive
2 | COC(=O)c1ccccc1CS(=O)(=O)NC(=O)Nc1nc(OC)cc(OC)n1 | inactive
3 | NC(=O)O | inactive
4 | C=CC(=O)OCCCCCC(C)C | inactive
5 | C=CCOCC1CO1 (configuration not stated) | inactive
6 | CCCCCCCCCl | inactive
7 | O=C(NC(=O)c1c(F)cccc1F)Nc1cc(Cl)c(OC(F)(F)C(F)C(F)(F)F)cc1Cl (configuration not stated) | inactive
8 | CNC(=O)Oc1ccccc1C1OCCO1 | inactive
9 | [N-]=[N+]=CC(=O)OC[C@H](N)C(=O)O | inactive
10 | COC(=O)c1sccc1S(=O)(=O)NC(=O)Nc1nc(C)nc(OC)n1 | inactive
11 | N#CC(c1ccccc1)c1ccccc1 | inactive
12 | CCCCC#N | inactive
13 | N#CSCSC#N | inactive
14 | CC(C)CC(C)(c1ccc(O)cc1)c1ccc(O)cc1 | inactive
15 | CCOS(C)(=O)=O | inactive
16 | Sc1ccccc1Cl | inactive
17 | Cc1cccc(N)c1C | inactive
18 | ClCOCCl | inactive
19 | Nc1c(Oc2ccccc2)cc(O)c2c1C(=O)c1ccccc1C2=O | inactive

Row | SMILES | Potency
20 | CCCCN(CC)c1c([N+](=O)[O-])cc(C(F)(F)F)cc1[N+](=O)[O-] | inactive
21 | O=S(=O)(Cl)Cl | inactive
22 | Nc1ccc(N=Nc2ccc(-c3ccc(N=Nc4c(S(=O)(=O)O)cc5cc(S(=O)(=O)O)c(N=Nc6ccccc6)c(O)c5c4N)cc3)cc2)c(N)c1 | inactive
23 | Cc1cc(Cl)ccc1OC(C)C(=O)O (configuration not stated) | inactive
24 | Cc1cc(Cl)ccc1OCCCC(=O)O | inactive
25 | OCCCl | inactive
26 | CCOC(=O)CP(=O)(OCC)OCC | inactive
27 | c1ccc(CN2CCNCC2)cc1 | inactive
28 | CCCCCCCCCCCCBr | inactive
29 | CC(=O)C(Cl)Cl | inactive
30 | Nc1cccnc1 | inactive
31 | CCOc1nc(F)cc2nc(S(=O)(=O)Nc3c(Cl)cccc3Cl)nn12 | inactive
32 | N#CCNCC#N | inactive
33 | S=C=S | inactive
34 | O=C1c2ccccc2C(=O)N1SC(Cl)(Cl)Cl | inactive
35 | C=CCSSCC=C | inactive
36 | CC(C)(C)OOC(=O)c1ccccc1 | inactive
37 | CNC(=O)NC(O)C(Cl)(Cl)Cl (configuration not stated) | inactive
38 | COCC(=O)N(c1c(C)cccc1C)C(C)C(=O)OC (configuration not stated) | inactive

Row | SMILES | Potency
39 | Cc1cccc([N+](=O)[O-])c1 | inactive
40 | Cl/C=C/CCl | inactive
41 | N#CC1(N=NC2(C#N)CCCCC2)CCCCC1 | inactive
42 | Nc1ccc(-c2ccc(N)c(Cl)c2)cc1Cl | inactive
43 | C#CCOC(=O)/C=C(C)/C=C/CC(C)CCCC(C)C (configuration not stated) | inactive
44 | Nc1ccc(Br)cc1 | inactive
45 | CCC(C)(C)c1ccc(O)cc1 | inactive
46 | C=C(C)C#N | inactive
47 | Cc1ccccc1N | inactive
48 | O=C(CCN1CC1)OCC(CO)(COC(=O)CCN1CC1)COC(=O)CCN1CC1 | inactive
49 | CCCCCBr | inactive
50 | CC(C)C1(C)N=C(c2nc3ccccc3cc2C(=O)O)NC1=O (configuration not stated) | inactive
51 | CCNc1nc(Cl)nc(NC(C)C)n1 | inactive
52 | N#CC(Cl)(Cl)Cl | inactive
53 | c1ccc2c(c1)oc1ccccc12 | inactive
54 | c1ccc(NNc2ccccc2)cc1 | inactive
55 | CC(C)CCCCCOC(=O)c1ccccc1C(=O)OCCCCCC(C)C | inactive
56 | CNC(=O)Oc1c(C(C)(C)C)cc(C)cc1C(C)(C)C | inactive
57 | C[C@]12CC[C@H]3[C@@H](CC[C@@]45O[C@@H]4C(O)=C(C#N)C[C@]35C)[C@@H]1CC[C@@H]2O | inactive
